The values that follow come from PubChem BioAssay (NCI).

Assay [1] is described as follows: NCI Yeast Anticancer Drug Screen. Data for the rad50 strain (AID 155).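 Also: 0% = growth of vehicle-only cultures of the same strain.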 Particulars: S. cerevisiae rad50 strain growth inhibition; at 50.0 µM; stronger effect = higher value. Put shortly:
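Inhibition values express reduced yeast growth in compound-treated cultures relative to vehicle-treated controls.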

Assay [2] is described as follows: NCI Yeast Anticancer Drug Screen. Data for the mec2-1 strain (AID 157). Particulars: S. cerevisiae mec2-1 strain, at 50.0 µM, stronger effect = higher value. Put shortly: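 Cells of the genetically defined mec2-1 yeast strain are incubated with test compound. Inhibition of growth is calculated against vehicle-treated controls.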
Assay [3] can be described thus: NCI Yeast Anticancer Drug Screen. Data for the sgs1 mgt1 strain (AID 161).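 Also: 0% = growth of cultures given vehicle only.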 Particulars: S. cerevisiae sgs1 mgt1 strain, at 50.0 µM, stronger effect = higher value. Put shortly: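 Test agents were incubated with a DNA-repair-mutant yeast strain. Growth was then read and compared against vehicle-treated controls.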
Assay [4] can be described thus: NCI Yeast Anticancer Drug Screen. Data for the cln2 rad14 strain (AID 165).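 Also: 0% = growth equal to vehicle treated cultures.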 Particulars: S. cerevisiae cln2 rad14 strain, at 50.0 µM, stronger effect = higher value. In outline:
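The screen exposed genetically defined yeast (cln2 rad14) to test compounds and scored growth inhibition relative to vehicle-treated controls.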

The nature of assay [5]: NCI Yeast Anticancer Drug Screen. Data for the bub3 strain (AID 167). Particulars: S. cerevisiae bub3 mutant strain, at 50.0 µM, stronger effect = higher value. Put shortly:
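Steps: expose the mutant yeast strain to compound; grow alongside vehicle-treated cultures; measure growth; express inhibition against the vehicle cultures.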

Assay [6] can be described thus: NCI Yeast Anticancer Drug Screen. Data for the mlh1 rad18 strain (AID 175). Particulars: S. cerevisiae mlh1 rad18 strain growth inhibition; at 50.0 µM; stronger effect = higher value. In outline: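 Compound-treated yeast growth, normalised to vehicle controls. Strain bears defined DNA repair mutations.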

The structures appear in SMILES notation. The panel holds about 79,000 compounds, 15% with a hit somewhere; the sample as a whole holds those more often. Unmarked numbers belong to inactive results. Activity calls are given as the source filed them. Rule as the data show it: active = growth inhibition above about 70%; inactive = the rest.

Regarding `COc1ccc(NC(C)=O)cc1C1CCC(=O)N1` (stereo not drawn), the growth inhibition is 12.2% in assay [1]; 7.25% in assay [2]; -1.65% in assay [3]; 10.1% in assay [4]; -19% in assay [5]; -23.6% in assay [6].
For `CC1=CC(=O)C(=O)c2ccccc21`, the growth inhibition in assay [1] was -34.9%; in assay [2] it was -9.65%; in assay [3], -5.5%; in assay [4], 10.4%; in assay [5] it was -4.4%; in assay [6], -4.9%.
For `Cc1ccc(N=Cc2cc(Cl)cc(Cl)c2OC(=O)c2ccccc2)cc1C`, the growth inhibition in assay [1] was 81.8% (active); in assay [2], 91.7% (active); in assay [3] it was 91% (active); in assay [4] it was 90.2% (active); in assay [5], 96.5% (active); in assay [6], 93.3% (active).
Take `Cc1ccc(S(=O)(=O)NC2CC3(C)CCC2C3(C)C)cc1` (stereo not drawn): the growth inhibition in assay [1] is -0.6%; in assay [2] it was -20.4%; in assay [3] it was -5.55%; in assay [4], -46.1%; in assay [5], 14.8%; in assay [6] it was -4.45%.
Turning to `Cn1c(=O)c2c(nc(/N=C/c3ccncc3)n2C)n(C)c1=O`, the growth inhibition in assay [1] was -3.35%; in assay [2], -5.95%; in assay [3] it was -5.9%; in assay [4], -75.7%; in assay [5], -16.8%; in assay [6], -2.85%.
With `S=C1N=C(Cl)/C(=C\c2ccco2)N1`, the growth inhibition in assay [1] was -4.55%; in assay [2], -18%; in assay [3], 12.1%; in assay [4], 4.2%; in assay [5], 15.9%; in assay [6], -20.6%.
On to `Cc1ccc(NC(=O)Oc2cccc(C(F)(F)F)c2)cc1`, for which the growth inhibition in assay [1] is -8.55%; in assay [2], 17.4%; in assay [3], 23.1%; in assay [4], -12.7%; in assay [5], 15.4%; in assay [6], 35.6%.
As to `CC(=O)Nc1nc(Cl)c2ncn(C3OC(COC(=O)c4ccccc4)CC3OC(=O)c3ccccc3)c2n1` (stereo not drawn), the growth inhibition in assay [1] is 10.2%; in assay [2], 3.1%; in assay [3] it was -8.8%; in assay [4] it was 2.6%; in assay [5] it was 10.6%; in assay [6] it was 4.5%.
On to `CC(=O)c1ccc(CCCCc2ccc([N+](=O)[O-])cc2)cc1`, for which the growth inhibition in assay [1] is -4.2%; in assay [2] it was -17.8%; in assay [3], 16.5%; in assay [4] it was -59.5%; in assay [5], 18.2%; in assay [6], -32%.
For the molecule `Cc1ccccc1-c1c(N)nc(N)nc1C(=O)Nc1nccs1`, the growth inhibition is -26.6% in assay [1]; -36.2% in assay [2]; -39.6% in assay [3]; -3.85% in assay [4]; -28.1% in assay [5]; -7.9% in assay [6].
For the molecule `CC(=O)Oc1ccc(OC(C)=O)c([N+](=O)[O-])c1`, the growth inhibition is 24.1% in assay [1]; 17.2% in assay [2]; -1.65% in assay [3]; -9.75% in assay [4]; 1% in assay [5]; 29.2% in assay [6].
Turning to `COc1ccc(C(=O)c2cc(OC)c(OC)c(OC)c2)cc1OC`, the growth inhibition in assay [1] was -21.9%; in assay [2], -27.2%; in assay [3], -13.8%; in assay [4], 0.3%; in assay [5], 7.45%; in assay [6], -10.4%.
Regarding `N#CCCN(CCC#N)c1ccc(C(=O)NN)cc1`, the growth inhibition in assay [1] is -18.1%; in assay [2] it was -15.9%; in assay [3], -3.2%; in assay [4], 25.2%; in assay [5], -8.8%; in assay [6], -5.3%.
Regarding `O=C(NC1C=Nc2ccc(Cl)cc2NC1=O)c1ccc(Cl)cc1` (stereo not drawn), the growth inhibition in assay [1] was 18%; in assay [2] it was 20.9%; in assay [3] it was 31.4%; in assay [4], 23.6%; in assay [5], 6.95%; in assay [6], 31.6%.
Consider `Cc1ccc(Cl)cc1NC(=O)C(C)Oc1ccccc1` (stereo not drawn), for which the growth inhibition was 4.45% in assay [1]; -1.85% in assay [2]; -2% in assay [3]; -4.75% in assay [4]; 30.1% in assay [5]; 13.9% in assay [6].
Consider `CCCCCCCCCCCC(=O)Nc1cc(Cl)c(OC)cc1OC`, for which the growth inhibition in assay [1] was -17.4%; in assay [2], 6.75%; in assay [3], 13.9%; in assay [4] it was -32.8%; in assay [5], 7.1%; in assay [6], 48.4%.
For `Cc1c2oc3c(C)ccc(C(=O)NCCN4CCN(c5ccccc5)CC4)c3nc-2c(C(=O)NCCN2CCN(c3ccccc3)CC2)c(N)c1=O`, the growth inhibition in assay [1] is -4.7%; in assay [2], 2.2%; in assay [3], -8.5%; in assay [4], -11.3%; in assay [5], -3.9%; in assay [6] it was -32.6%.
For `CC(=O)/C=C(\O)c1c(C)[nH]c2ccccc12`, the growth inhibition in assay [1] is -16%; in assay [2], 9%; in assay [3], -3.95%; in assay [4], -41.4%; in assay [5] it was -11.9%; in assay [6], -5.95%.
Turning to `Nc1nc(=O)n(CCCOc2ccc([N+](=O)[O-])c(Cl)c2)cc1-c1ccc(Cl)c(Cl)c1`, the growth inhibition in assay [1] is -1.2%; in assay [2] it was -8.2%; in assay [3] it was -5.4%; in assay [4], -21.4%; in assay [5], -3.15%; in assay [6], 6.2%.
With `C=CCCN=C(SC)SC`, the growth inhibition in assay [1] is 3.8%; in assay [2], 20.9%; in assay [3], 16.2%; in assay [4], -11.1%; in assay [5], -0.9%; in assay [6], 4.4%.
In the case of `OCCNc1ncnc2[nH]ncc12`, the growth inhibition in assay [1] is 2.75%; in assay [2], -6.1%; in assay [3] it was -20.6%; in assay [4] it was -21.8%; in assay [5], -24.2%; in assay [6], 5.55%.
On to `Cc1cccc(C)n1`, for which the growth inhibition is -1.85% in assay [1]; -22.1% in assay [2]; -3.15% in assay [3]; -1.85% in assay [4]; -6.55% in assay [5]; -21.4% in assay [6].
As to `CCC(=O)COC(C)=O`, the growth inhibition in assay [1] was -3.75%; in assay [2], -22%; in assay [3] it was -6.05%; in assay [4], -2.35%; in assay [5] it was -3.75%; in assay [6], 0.95%.
Turning to `COc1cc(C2NCCC(c3ccccc3)(c3ccccc3)N2)cc(OC)c1OC` (stereo not drawn), the growth inhibition in assay [1] was -30.9%; in assay [2] it was -4.65%; in assay [3], 5.25%; in assay [4] it was 4.55%; in assay [5], -7.6%; in assay [6], 5.5%.
For `COc1coc(/C=C/C(=O)c2ccc(O)c(O)c2)cc1=O`, the growth inhibition was -11.9% in assay [1]; 12.7% in assay [2]; 10.3% in assay [3]; -11.8% in assay [4]; -6.25% in assay [5]; -32.5% in assay [6].
As for `Nc1ccc(S(=O)(=O)CCO)cc1`, the growth inhibition in assay [1] was 1.1%; in assay [2], -7.5%; in assay [3], 4.65%; in assay [4], 4.45%; in assay [5], -5.6%; in assay [6], 3.6%.
Regarding `COc1ccc(OC)c(/C=C/C2=C(C)C(=O)CC(c3cc(OC)ccc3OC)C2C)c1` (stereo not drawn), the growth inhibition was 4.3% in assay [1]; 12.3% in assay [2]; 28.3% in assay [3]; 8.75% in assay [4]; 2.35% in assay [5]; 4.3% in assay [6].
For the molecule `O=[N+]([O-])c1ccc(N/N=C/c2ccccc2O)c([N+](=O)[O-])c1`, the growth inhibition in assay [1] is 5.05%; in assay [2] it was 20.5%; in assay [3], 4.8%; in assay [4], -6.8%; in assay [5] it was 1.05%; in assay [6] it was 4.2%.
For the molecule `Cc1[nH]nc(C(=O)O)c1[N+](=O)[O-]`, the growth inhibition in assay [1] was 35.6%; in assay [2] it was 11.3%; in assay [3], 20.2%; in assay [4], -25.7%; in assay [5] it was -3.2%; in assay [6] it was 8.2%.
Turning to `CCCCC(CC)CN(CC)CC` (stereo not drawn), the growth inhibition in assay [1] is -11.1%; in assay [2] it was -4.25%; in assay [3] it was -26.5%; in assay [4], -10.4%; in assay [5] it was 2.8%; in assay [6] it was 4.85%.
Take `COCC(=O)Nc1ccccc1`: the growth inhibition in assay [1] was -13.5%; in assay [2], 6.05%; in assay [3] it was 2.1%; in assay [4], 1.55%; in assay [5], 6.8%; in assay [6] it was -6%.
In the case of `O=C1c2ccccc2C(=O)c2c1cc1c(c2O)OCO1`, the growth inhibition was 23.4% in assay [1]; 13.4% in assay [2]; 20.1% in assay [3]; -10.2% in assay [4]; -38% in assay [5]; 46.9% in assay [6].
Turning to `COc1cc(-c2cc(OC)c(N=N/C(=N/Nc3ccc([N+](=O)[O-])cc3)c3ccc([N+](=O)[O-])cc3)cc2Cl)c(Cl)cc1N=N/C(=N\Nc1ccc([N+](=O)[O-])cc1)c1ccc([N+](=O)[O-])cc1`, the growth inhibition in assay [1] is 7.9%; in assay [2], 9.65%; in assay [3], -5.95%; in assay [4], -21.2%; in assay [5], -14.2%; in assay [6], -13.8%.
`CCOc1ccccc1NC(=O)CC1Sc2ccccc2NC1=O` (stereo not drawn): the growth inhibition in assay [1] was 24.5%; in assay [2] it was -14.7%; in assay [3] it was 15.3%; in assay [4], 2.55%; in assay [5] it was 3.85%; in assay [6], 21.5%.
Take `Cc1nc(N)[nH]c(=O)c1CCCN=Cc1ccccc1`: the growth inhibition in assay [1] was 8.5%; in assay [2], 56.5%; in assay [3], 2.8%; in assay [4] it was 18.5%; in assay [5] it was 92.2% (active); in assay [6], 51.1%.
On to `O=C(Nc1ccc(F)cc1)Nc1cccc(C(=O)O)c1`, for which the growth inhibition in assay [1] was 20%; in assay [2], 7.9%; in assay [3] it was 6.4%; in assay [4], 7.6%; in assay [5], 22.4%; in assay [6], 12.2%.
In the case of `CCCSc1ncnc2c1nc(C)n2CO`, the growth inhibition is -2.15% in assay [1]; -2.55% in assay [2]; -1.35% in assay [3]; -14.1% in assay [4]; 2.3% in assay [5]; 0% in assay [6].
`C[n+]1ccccc1C(=O)O`: the growth inhibition was 29.3% in assay [1]; 28.9% in assay [2]; 50.4% in assay [3]; 26.6% in assay [4]; 31.3% in assay [5]; 40.4% in assay [6].
